Source: PubChem BioAssay
Gli-Sufu block: Gli-Sufu pathway antagonists, primary screen, luciferase luminescence, Sufu-KO-LIGHT cells, uHTS; inhibition, % at 5 µM; Sufu-KO-LIGHT fibroblasts, Gli luciferase reporter luminescence; actives 0.74% (n = 340,000);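 active = inhibition above about 55%, limit read from the data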;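 also: 0% = DMSO-treated cells and 100% = wells with medium but no cells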
697 NFkB inh: inhibitors of PMA/ionomycin-induced NF-kB reporter, 697 cells, primary screen, B-cell NF-kB inhibitor project, cell-based, luminescence, uHTS. 697 B-cell NF-kB luciferase reporter, 16 h. inhibition, % at 4 µM. actives 0.33% (n = 330,000); in the data active = inhibition above about 35%
Jurkat NFkB inh: inhibitors of induced NF-kB luciferase reporter, primary screen, TCR NF-kB activation inhibitor project, cell-based, luminescence, uHTS; Jurkat, PMA/ionomycin-induced NF-kB luciferase reporter; inhibition, % at 4 µM; actives 0.53% (n = 330,000); in the data active = inhibition above about 50%
Beta apoptosis: inhibitors of cytokine-induced beta cell apoptosis, primary screen, luminescence; actives 0.8% (n = 300,000); AID 435005, 2010; protection from apoptosis, % (test concentration not listed); INS-1E cytokine-induced death, ATP luminescence, 48 h; percent of positive-control rescue, neutral wells zero;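 active = Every replicate reaches about 75%, or at least half do and their mean reaches it too, limit read from the data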;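 also: 0% = cytokine-treated negative control wells and 100% = positive control rescue; higher means more ATP so stronger rescue from cytokine killing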
Gli antag conf: Gli-SUFU pathway antagonists, confirmation, single concentration, luciferase luminescence, Sufu-KO-LIGHT cells | shares compounds with Gli-Sufu block | Gli luciferase reporter | inhibition, % at 5 µM | actives 40% (n = 2,500);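 active = mean inhibition at 5 µM reaching about 45%, limit read from the data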;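 also: plate controls were DMSO-treated cells for no effect and wells lacking cells for full effect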
Gli cytotox: cytotoxicity in Sufu-KO-LIGHT cells, confirmation, cytotoxicity control for Gli-SUFU antagonist project, cell-based, ATP luminescence, single concentration | shares compounds with Gli-Sufu block | cytotoxicity, % at 5 µM | actives 32% (n = 2,500);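 active = mean cytotoxicity at 5 µM above about 25%, limit read from the data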;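 also: cells exposed to compound overnight for roughly 16 to 18 hours; plate controls were DMSO wells with cells for no effect and medium without cells for full effect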
Wnt3a cs: Wnt3a reporter signal inhibition, confirmation, counter-screen for Gli-SUFU antagonist project, Wnt-LIGHT cells, luminescence, single concentration. shares compounds with Gli-Sufu block. Wnt3a-driven luciferase reporter. inhibition, % at 6.25 µM. actives 20% (n = 2,500);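 active = mean inhibition above about 25%, limit read from the data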
Starred values were filed as active, the others as inactive; . = no result shown. Compounds with a hit are over-represented: about 1.8% of the library has one in this group of screens.

SMILES | Gli-Sufu block | 697 NFkB inh | Jurkat NFkB inh | Beta apoptosis | Gli antag conf | Gli cytotox | Wnt3a cs
Cc1cc(C(C)(C)C)ccc1OCCCCN1CCCC1 | -2 | -18 | -8 | 21 | . | . | .
COc1ccc(C(CCN(Cc2ccc(OC)c(OC)c2)C(C)=O)c2ccccc2)cc1 (stereo not drawn) | 57* | -18 | 8 | 3 | 23 | 23 | 12
COc1ccc2[nH]c(C)c(CCNC(=S)Nc3ccccc3C)c2c1 | 69* | -3 | -15 | . | 15 | 9 | -12
COC(=O)c1c[nH]c2c1-c1cc(C(=O)OCc3ccccc3)n(S(=O)(=O)c3ccc(C)cc3)c1C(=O)C2=O | 55* | . | . | . | 76* | 51* | 100*
O=C(Cn1c(-c2ccccc2)c[n+]2ccsc12)c1ccc(Br)cc1 | 50 | -33 | -23 | 27 | 45* | 17 | -31
Cc1nc2ccccc2nc(C)c1=NOCc1cccc(F)c1 | 66* | -29 | -15 | -8 | 21 | 6 | -21
Cc1cc(-c2ccc([N+](=O)[O-])cc2)nc2ccccc12 | -19 | -22 | -10 | 2 | . | . | .
CCSc1nsc(NC(=O)Nc2ccccc2F)n1 | -38 | -92 | -44 | 19 | . | . | .
O=C(Nc1cccc(Cl)c1)Nc1nnc(-c2ccncc2)s1 | 57* | -107 | 9 | 100* | 61* | 19 | 69*
O=C(CNC(=O)C1CCCCC1)Nc1ccc(F)c(Cl)c1 | 0 | -21 | -8 | -1 | . | . | .
CC(=O)c1ccc(NS(=O)(=O)c2ccc(C)cc2)cc1 | 55 | 10 | 18 | -1 | 30 | 14 | 11
CCOc1cc(C(C(=O)NCC2CCCO2)N(C(=O)Cn2nnc3ccccc32)c2ccc(OC)c(OC)c2)ccc1O (stereo not drawn) | 57* | 16 | 8 | -5 | 9 | 15 | -27
CCN(CC)c1ccc2cc(C(N)=O)c(=O)oc2c1 | -26 | -31 | -18 | -3 | . | . | .
COc1cc(NC(C)CCc2ccccc2)cc(OC)c1OC (stereo not drawn) | 25 | -50 | -16 | -12 | . | . | .
CN1CCc2c(sc3c2c(=O)n(-c2ccccc2)c2nnc(SCc4ccc(Cl)cc4)n32)C1 | 51 | 5 | 3 | 2 | 25 | 15 | -24
CCc1c(C)nc2ncnn2c1N1CCN(S(=O)(=O)c2ccc(OC)cc2)CC1 | 60* | -43 | 24 | 35 | 47* | 26* | 14
O=C(Nc1ccc(F)cc1F)Nc1csc2ccccc12 | 4 | -31 | -24 | 13 | . | . | .
C/C(=C\C(=O)c1ccccc1)Nc1ccc2c(c1)OCO2 | -91 | -45 | -69 | 3 | . | . | .
CCOC(=O)c1[nH]c(C)c(C(=O)Nc2ccc(C)c(C)c2)c1C | -21 | -1 | 13 | 5 | . | . | .
COc1cc(C(=O)N/N=C(\c2ccccc2)c2ccccn2)cc(OC)c1OC | 92* | -33 | 18 | 86* | 84* | 38* | 57*
Cc1cc(C)c2nc(N(CCCN(C)C)C(=O)c3ccc4c(c3)OCCO4)sc2c1 | 71* | -19 | 8 | . | 13 | 20 | -61
CCn1nc(C)c(CN2CCCC(C(=O)c3cccc(OC(C)C)c3)C2)c1C (stereo not drawn) | 71* | -24 | 40 | 25 | 33 | 20 | 40*
CN1/C(=C\C(=O)COC(=O)c2ccc(O)c(O)c2)C(C)(C)c2ccccc21 | 65* | -24 | 21 | 95* | 64* | 26* | 75*
Cc1cc(NC(=O)CSc2nc(Cc3ccc(O)cc3)c(C)[nH]2)no1 | 53 | -13 | -1 | . | 15 | 6 | -18
Oc1ccc(Br)cc1-c1nc2cnccn2c1NC1CCCC1 | -2 | -3 | 14 | -7 | . | . | .
COc1ccc(N(CC(=O)O)S(=O)(=O)c2ccccc2[N+](=O)[O-])c(OC)c1 | -11 | 2 | 14 | -3 | . | . | .
Cc1ccc(N2C(=O)CC(N3CCN(C4CCc5ccccc5C4)CC3)C2=O)cc1 (stereo not drawn) | 72* | 15 | 18 | -7 | 24 | 8 | -21
O=C(c1c[nH]c2ccccc12)N1CCN(Cc2ccccc2)CC1 | -6 | -12 | -12 | 5 | . | . | .
